As a reminder, the inhibition is the relative decrease from the control value, in per cent.

The campaign covered roughly 360,000 compounds. About 5,000 (1.4%) were called active.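 How the source made its calls: active means inhibition of 50% or more, scaled per plate between neutral and stimulator controls; inactive means the rest.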 The full list was thinned out, with actives kept by preference.

This passage reports inhibition results from PubChem BioAssay AID602449 (Sanford-Burnham Center for Chemical Genomics, 2012).

This test is described as follows: blockers of Ca2+-induced mitochondrial swelling – biochemical, isolated mouse mitochondria, absorbance, primary screen (AID 602449).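 Further: 0% = DMSO wells given calcium and 100% = 1 mM EGTA wells.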 Conditions: 30 min, at 10 µM, stronger effect = higher value.
On to `O=C(O)c1cc2c(cc1NC(=O)c1c(F)cccc1Cl)OCCCO2`, for which the inhibition is -1.5% (inactive).
Regarding `C=CCSc1nsc(NC(=O)Nc2cccc(C(C)=O)c2)n1`, the inhibition is 97.4% (active).
The result for `CN(CC(=O)Nc1ccccc1[N+](=O)[O-])Cc1ccc(Br)cc1` reads 1.1% (inactive); that for `CCOc1cc2[nH]c(=O)n(CCC(=O)NCc3ccc(OC)cc3)c(=O)c2cc1OCC`, -0.2% (inactive).
As for `COc1cc(/C=N/N=C(\N)c2nonc2N)cc(OC)c1OC`, the inhibition was -1.6% (inactive).
The figure for `CSc1sc(C(=O)NNC(=O)c2ccc(Cl)cc2)c2c1C=CCC2` is 3% (inactive); for `Cn1nccc1C(=O)NC1CCCc2c1cnn2-c1ccccc1F` (centres undefined) it is 102% (active).
The figure for `CC(=O)NS(=O)(=O)c1ccc2c(c1)Cc1cc(S(=O)(=O)NC(C)=O)ccc1-2` is 0.4% (inactive).
The result for `CCc1nc2c(OCc3cccc(OC)c3)cccn2c1N(C)C(=O)C(C)C` reads -1.6% (inactive); that for `CCOC(=O)N1CCN(C(=O)Cc2ccc(-n3c(=S)[nH]c4ccccc4c3=O)cc2)CC1`, -1.2% (inactive); that for `COC(=O)c1noc(C)c1-c1ccnn1C(=O)c1ccc(Cl)cc1`, 5% (inactive).
`N#Cc1c(-c2cccs2)nc(SCC(=O)c2ccc(Br)cc2)[nH]c1=O`: the inhibition is 53.9% (active).
As for `Cc1cc(C(=O)CSc2nc(N)cc(=O)[nH]2)c(C)n1-c1cccc(F)c1`, the inhibition was 63.2% (active).
The figure for `Cc1c(Cl)cccc1NC(=O)[C@@]1(CC(=O)O)CC(/C=C/c2ccccc2)=NO1` is -0.3% (inactive).
The figure for `Cc1ccc(C)c(OCCC(=O)OCC(=O)N2CCN(c3ccccc3)CC2)c1` is -0.6% (inactive); for `O=C(CNC(=O)OCc1ccccc1)Oc1cc2oc(=O)cc(-c3ccccc3)c2cc1Cl` it is 7.5% (inactive).
The figure for `CCCc1nc(N)nc2c1C(=O)CC(C)(C)C2` is -2.5% (inactive).
As for `CCCCN1C(N)=NC[C@@H]1Cc1ccccc1`, the inhibition was -0.6% (inactive).
For the compound `CCCCN1C(=O)C(CC(=O)NCc2cccs2)CC(C(=O)N2CCCCCC2)=C1C` (centres undefined), the inhibition was -0.8% (inactive).
As to `C/C(=N\N=C(N)N)c1ccc(Cl)cc1`, the inhibition is 2% (inactive).
The figure for `CC[C@@H](C)[C@@H](C(=O)N1CCN(C(=O)OC(C)(C)C)CC1)n1cc(CCC(=O)O)nn1` is -0.6% (inactive); for `CC(Cc1cccs1)NC(=O)c1cccc(Cl)c1` (centres undefined) it is 4.2% (inactive).
The result for `COc1ccc(CN(Cc2ccco2)S(=O)(=O)c2ccc(S(=O)(=O)N3CCCC3)cc2)cc1` reads 11.4% (inactive); that for `CCOC(=O)c1cc(NC(=O)c2cccnc2)ccn1`, -0.2% (inactive); that for `COc1cc(C2C(N3C(=O)c4ccccc4C3=O)C(=O)N2c2ccc(C)c(C)c2)cc(OC)c1OC` (centres undefined), 3% (inactive).
As to `C=CC[n+]1c(-c2ccc(C)cc2)csc1NNC(=O)Nc1ccccc1`, the inhibition is 86.7% (active).
The figure for `COc1ccc(NS(=O)(=O)c2cc(NC(=O)CC(=O)c3ccc([N+](=O)[O-])cc3)ccc2C)cc1` is 73% (active).
The result for `O=c1c2[nH]c3ccc(Cl)cc3c2ncn1Cc1ccccn1` reads 0.2% (inactive); that for `CC1(C)S[C@@H]2[C@H](NC(=O)COc3ccccc3)C(=O)N2C1C(=O)OCc1ccccc1` (some centres undefined), 2.2% (inactive); that for `COc1ccc(S(=O)(=O)N[C@@H]2C=C[C@@H](CC(=O)N3CCc4ccccc4C3)O[C@@H]2CO)cc1`, 0.4% (inactive).
Turning to `COCCNC(=O)CSc1nc2sccc2c(=O)n1-c1ccccc1`, the inhibition was 0% (inactive).
The result for `O=C(NCCCn1ccnc1)C(=O)c1cn(CC(=O)N2CCCCCC2)c2ccccc12` reads 0% (inactive); that for `Cc1noc(C)c1COC(=O)c1cc2ccccc2cc1O`, 1% (inactive); that for `CN1CCN(CCCCOc2cccc3ccccc23)CC1`, -0.6% (inactive).
The figure for `CCc1nccn1S(=O)(=O)c1cccc([N+](=O)[O-])c1` is 0.1% (inactive).
Take `COc1ccc(CCNS(=O)(=O)c2cn(C)nc2C)cc1`: the inhibition was -0.3% (inactive).
The figure for `CCCOc1ccc(C(=O)C(CCC(CNCC)C(=O)c2ccc(OCCC)cc2)CNCC)cc1` (centres undefined) is 73.6% (active).
The figure for `COc1ccc(NC(=O)CN(C)C(=O)c2ccc(NC3CC3)c([N+](=O)[O-])c2)cc1` is 0.5% (inactive).
The result for `CCCc1cc(=O)[nH]c(SCC(=O)Nc2sc3c(c2C#N)CCCC3)n1` reads 4% (inactive); that for `CC1=C(C(=O)N2CCOCC2)CC(CC(=O)NCCN2CCOCC2)C(=O)N1CCC1=CCCCC1` (centres undefined), 5.2% (inactive).
Consider `Cc1csc(NC(=O)CSc2nnc(-c3cccnc3)o2)n1`, for which the inhibition was -0.1% (inactive).
Consider `O=C1CC(c2c(F)cccc2Cl)C(n2cncn2)C(O)=C1C1NCCc2ccccc21` (centres undefined), for which the inhibition is 5.6% (inactive).
The figure for `CCCCN(C)C(=O)C1CCN(Cc2ccccn2)CC1` is -1% (inactive); for `COc1ccc(C(=O)NC2CCCc3c2cnn3-c2cccc(C)c2C)c(OC)n1` (centres undefined) it is 71% (active).
The result for `CCC(C)NC(=O)CN(C1CCCCC1)S(C)(=O)=O` (centres undefined) reads -1.2% (inactive); that for `CSc1nsc(NC(=O)Nc2ccccc2)n1`, 85.4% (active).
On to `O=C(COc1ccc(Cl)cc1)Nc1ccc2c(c1)OCO2`, for which the inhibition was -0.4% (inactive).
For the compound `Cc1ccc(NC(=O)c2cccc(S(=O)(=O)N3CCCc4ccccc43)c2)nc1`, the inhibition was -1.2% (inactive).
The result for `c1ccc2cc3c(NCCN4CCOCC4)ccnc3cc2c1` reads 1.4% (inactive).
Regarding `Cc1cc2nc(SCCN3CCOCC3)[nH]c2cc1C`, the inhibition is 0% (inactive).
The figure for `CN(c1ccccc1)S(=O)(=O)c1ccc(Cl)c(C(=O)OCC(N)=O)c1` is 1.9% (inactive); for `CC/C(O)=C1\C(=O)CC(C)(C)CC1=NCCc1nc2ccccc2[nH]1` it is -1.5% (inactive).
On to `N#CCCN(C(=S)Nc1ccc(Cl)c(Cl)c1)C1CCCCC1`, for which the inhibition was 64.3% (active).
The result for `COc1cccc(CNc2ncc(-c3ccccc3)n2C)c1` reads 2% (inactive); that for `CCn1cc(CN2CCC(C(=O)Nc3cccc(-c4cccc(Cl)c4)c3)CC2)c(C)n1`, 0.6% (inactive); that for `CC1CCCCC1NCC(=O)Nc1ccccc1C(=O)Nc1ccccc1` (centres undefined), 1.8% (inactive).
The figure for `COC(=O)[C@@H](Cc1ccccc1)NC(=O)NCCc1ccccc1` is 0.6% (inactive); for `CC(C)c1ccccc1OCC(O)CN(CC(O)COc1cccc2ccccc12)C(C)C` (centres undefined) it is 61.5% (active); for `COc1ccc(C(=O)c2c(C)oc3cc([N+](=O)[O-])c(O)c([N+](=O)[O-])c23)cc1` it is 3.3% (inactive).
